The text below walks through data of PubChem BioAssay AID1851 (National Center for Advancing Translational Sciences (NCATS), 2009).

Screen size: about 16,000 compounds; about 5,700 (36%) were called active. About 24% were inconclusive and are not listed. The call rests on the fitted dose curve; in most records, active means well fitted curve in the direction sought with a large enough effect; inconclusive means small, poorly fitted or top-dose-only effect, or effect the other way; inactive means no such curve, though single readings can be large or run the other way. The list shows a part of the results.
On the % scale 0 is the no-effect control and ±100 the full control effect.

For this test, the target named is Cytochrome P450 1A2 (Homo sapiens) (UniProt P05177). In words: Cytochrome panel assay with activity outcomes. Conditions: recombinant CYP, pro-luciferin dealkylation, luminescence, p450-cyp1a2; series mostly up to 57.1 µM; activity, negative = inhibition: at the top concentration.
Chain of Cytochrome P450 1A2 (Homo sapiens) (P05177 whole entry, looked up): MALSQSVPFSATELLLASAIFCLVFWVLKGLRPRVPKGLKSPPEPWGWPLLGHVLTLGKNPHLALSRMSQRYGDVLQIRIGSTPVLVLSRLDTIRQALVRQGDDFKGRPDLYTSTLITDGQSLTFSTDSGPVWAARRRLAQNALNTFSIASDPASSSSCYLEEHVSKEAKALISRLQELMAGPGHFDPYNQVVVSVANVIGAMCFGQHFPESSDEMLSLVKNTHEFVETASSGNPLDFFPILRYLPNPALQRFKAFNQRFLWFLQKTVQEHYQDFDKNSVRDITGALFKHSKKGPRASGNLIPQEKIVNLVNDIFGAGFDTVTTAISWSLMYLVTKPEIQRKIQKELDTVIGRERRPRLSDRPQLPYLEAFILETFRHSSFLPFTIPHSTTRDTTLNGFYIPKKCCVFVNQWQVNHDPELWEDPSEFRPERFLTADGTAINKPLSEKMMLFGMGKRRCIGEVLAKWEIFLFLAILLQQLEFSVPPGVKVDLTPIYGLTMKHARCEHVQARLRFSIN
As for `COc1ccccc1-c1cncnc1NCCc1cnc[nH]1`, the AC50 was 1260 nM (active).

As for `FC(F)(F)c1ccccc1-c1cncnc1NCCc1cnc[nH]1`, the AC50 was 6310 nM (active).

Take `COc1cccc(-c2cncnc2NCCc2cnc[nH]2)c1`: the AC50 was 398 nM (active).

Regarding `COc1ccc(S(=O)(=O)NCc2ccc(C(=O)N3CCN(c4ccccn4)CC3)cc2)cc1`, the “activity, negative = inhibition” value was -28.2% (inactive).

Turning to `C#CCCCO/N=C1/C[C@@H](O)[C@@H](O)[C@@H]2[C@@H]3C(=O)N(Cc4ccccc4)C(=O)[C@H]3CC[C@@H]12`, the “activity, negative = inhibition” value is 6.78% [at 11.4 µM] (inactive).

On to `O=S(=O)(N/N=C\c1ccc2c(c1)OCO2)c1ccc(Cl)cc1`, for which the half-maximal activity concentration (AC50) was 10000 nM (active).

In the case of `CCc1ccc(NC(=O)CSc2nc3cc(C(=O)OC)ccc3c(=O)n2Cc2ccco2)cc1`, the “activity, negative = inhibition” value was -27.9% (inactive).

Turning to `COc1ccc(CNC(=O)CN(CC2CCCO2)C(=O)CNS(=O)(=O)c2ccccc2)cc1` (configuration not stated), the “activity, negative = inhibition” value was -14.5% (inactive).

For the molecule `CN1c2ccccc2C(O)=C(C(=O)Nc2ccccc2)S1(=O)=O`, the “activity, negative = inhibition” value is 22.2% (inactive).

For `CN(C)S(=O)(=O)Oc1ccsc1C(=O)Nc1cccc(Cl)c1`, the AC50 is 1410 nM (active).

Turning to `CCCC(=O)NCCc1c2n(c3ccc(OC)cc13)Cc1ccccc1-2`, the AC50 was 2510 nM (active).

In the case of `C=CCn1c(Cc2ccc(OC)cc2)nnc1SCC(=O)c1cccc([N+](=O)[O-])c1`, the “activity, negative = inhibition” value is -28.6% (inactive).

As to `O=C(c1cccc(F)c1)N1CCC2(CCCN(Cc3nccs3)C2)CC1`, the “activity, negative = inhibition” value was 7.3% (inactive).

In the case of `CC(C)OCCCNC(=O)C1CC(=O)N(C2CCCCCCC2)C1` (configuration not stated), the “activity, negative = inhibition” value is -16.6% (inactive).

In the case of `O=C(Nc1nnc(SCc2c(Cl)cccc2Cl)s1)C1CCCO1` (configuration not stated), the AC50 was 17800 nM (active).

For the molecule `O=C(NCCCN1CCC(Cc2ccccc2)CC1)C1CCN(S(=O)(=O)N2CCOCC2)CC1`, the “activity, negative = inhibition” value was -11.5% (inactive).

As to `CCOC(=O)CSc1cc(C(F)(F)F)nc(-c2ccccn2)n1`, the AC50 is 2240 nM (active).

As to `COc1ccccc1-c1cncnc1NCc1cccnc1`, the AC50 is 6310 nM (active).

Consider `C=C1C(=O)C=C2CN(C(=O)c3ccccc3)[C@@](Cc3ccc(F)cc3)(C(=O)OC)[C@@H]12`, for which the AC50 is 15800 nM (active).

As to `Cc1cnc(CNc2cc(-c3cccc(C#N)c3)ncn2)cn1`, the AC50 is 15800 nM (active).

As to `CO[C@@H]1COC(=O)CC=C[C@@H](C)[C@@H]2C=C[C@H](O)[C@@H](COC(=O)C/C=C\[C@H]1C)O2`, the activity, negative = inhibition is -1.42% [at 11.4 µM] (inactive).

As to `CCCCNCCOCCOc1ccc(C)cc1[N+](=O)[O-]`, the AC50 is 794 nM (active).

In the case of `O=C1C(C2=NC(C(=O)O)C3C(=O)N(c4ccc(Cl)cc4)C(=O)C23)=C(O)c2ccccc21` (configuration not stated), the “activity, negative = inhibition” value is -5.96% (inactive).

`COc1ccc(C=O)cc1COc1ccc(C)cc1[N+](=O)[O-]`: the AC50 was 1120 nM (active).

Regarding `COc1cccc(-c2cc(NCc3cnc(C)cn3)ncn2)c1`, the half-maximal activity concentration (AC50) is 5010 nM (active).

Regarding `CC(=O)NCCNc1ncncc1-c1ccccc1C(F)(F)F`, the “activity, negative = inhibition” value is -19.2% (inactive).

As to `CC(C)C(=O)Cc1ccc2ccccc2n1`, the AC50 is 3160 nM (active).

As to `O=c1cc(N2CCN(c3ccccc3)CC2)[nH]c(=O)n1C1CCCCC1`, the “activity, negative = inhibition” value is -14.4% (inactive).

For `N=C(N)SCCc1ccc(CCSC(=N)N)cc1`, the “activity, negative = inhibition” value is -3.85% (inactive).

With `C=CCNCCOCCOc1ccc(C)cc1[N+](=O)[O-]`, the AC50 is 794 nM (active).

`CCc1cc2c(nc1CC)CCN(CC/C(C)=N/OCC[C@@H]1C=C[C@H](OC(C)=O)[C@H](COC(C)=O)O1)C2`: the activity, negative = inhibition was -15.5% [at 11.4 µM] (inactive).

As for `O=C(Oc1ccccc1)N1CCC2(CC1)CN(c1ccncc1)C2`, the “activity, negative = inhibition” value is 0.506% (inactive).

Consider `COc1ccccc1-c1cncnc1NCc1cccc(C)c1`, for which the AC50 was 5010 nM (active).

`CC(C)Nc1cc(C(F)(F)F)nc(-c2ccccn2)n1`: the AC50 was 1580 nM (active).

For the molecule `COC(=O)CSc1cc(C(F)(F)F)nc(-c2ccccn2)n1`, the AC50 was 708 nM (active).

For `FC(F)(F)c1cc(Sc2ccccc2)nc(-c2ccccn2)n1`, the half-maximal activity concentration (AC50) is 891 nM (active).

Take `O=S(=O)(N/N=C/c1ccc2c(c1)OCCO2)c1ccc(Cl)cc1`: the AC50 was 11200 nM (active).

Consider `COc1cc(C(=O)NC(=S)Nc2ccc3oc(=O)ccc3c2)cc(OC)c1OC`, for which the “activity, negative = inhibition” value was -0.189% (inactive).

Consider `CCn1c(O)c(/C=N/N=C2CCCC2)c2ccc(C3=NNC(=O)CC3)cc21`, for which the “activity, negative = inhibition” value was -21% (inactive).

In the case of `Cc1ccc(C2C(C(=O)c3sc(C)nc3C)=C(O)C(=O)N2CCN2CCOCC2)o1` (configuration not stated), the “activity, negative = inhibition” value was -8.98% (inactive).

Regarding `COc1ccccc1-c1cncnc1NCc1ccccc1`, the AC50 was 12600 nM (active).

For the molecule `C=C1C(=O)C=C2CN(C(=O)c3ccccc3)[C@@](Cc3ccc(OC)cc3)(C(=O)OC)[C@@H]12`, the half-maximal activity concentration (AC50) was 15800 nM (active).

Consider `CN(C)S(=O)(=O)Oc1ccsc1C(=O)Nc1ccc(Cl)cc1`, for which the AC50 is 891 nM (active).

Take `COC(=O)N1CCC2(CCCN(Cc3cc(C(F)(F)F)cc(C(F)(F)F)c3)C2)CC1`: the “activity, negative = inhibition” value is 13.1% (inactive).

On to `NC(=O)CNC(=O)[C@@H]1CC2(CC(c3cccc([N+](=O)[O-])c3)=NO2)CN1C(=O)c1ccccc1` (some centres not stated), for which the “activity, negative = inhibition” value is 15.4% (inactive).

Consider `COC(=O)c1sccc1-c1ccc(C(=O)Nc2cccc(Cl)c2)o1`, for which the AC50 was 1410 nM (active).

Take `COc1cccc(N(C(=O)Cn2nnc(-c3ccc(C)cc3)n2)C(C(=O)NC(C)(C)C)c2c[nH]c3ccccc23)c1` (configuration not stated): the “activity, negative = inhibition” value was -7.1% (inactive).
